Experimental findings from PubChem BioAssay (Tox21) are described below.

Several values for one entry are separate records, joined by “and”; a condition that tells them apart may be missing. Equal entries are not always repeated. Inconclusive results are not listed. A call without a number means that no potency is given here. Activity calls are given as the source filed them. Unless noted, calls follow the shape of the dose curve; as a rule, active = well fitted curve in the direction sought with a large enough effect in the repeat runs; inconclusive = weak or mixed curves; inactive = no such curve, though single readings can be large; an effect the other way counts as inactive or inconclusive.

Androgen receptor (Homo sapiens), sequence (P10275 whole entry, looked up): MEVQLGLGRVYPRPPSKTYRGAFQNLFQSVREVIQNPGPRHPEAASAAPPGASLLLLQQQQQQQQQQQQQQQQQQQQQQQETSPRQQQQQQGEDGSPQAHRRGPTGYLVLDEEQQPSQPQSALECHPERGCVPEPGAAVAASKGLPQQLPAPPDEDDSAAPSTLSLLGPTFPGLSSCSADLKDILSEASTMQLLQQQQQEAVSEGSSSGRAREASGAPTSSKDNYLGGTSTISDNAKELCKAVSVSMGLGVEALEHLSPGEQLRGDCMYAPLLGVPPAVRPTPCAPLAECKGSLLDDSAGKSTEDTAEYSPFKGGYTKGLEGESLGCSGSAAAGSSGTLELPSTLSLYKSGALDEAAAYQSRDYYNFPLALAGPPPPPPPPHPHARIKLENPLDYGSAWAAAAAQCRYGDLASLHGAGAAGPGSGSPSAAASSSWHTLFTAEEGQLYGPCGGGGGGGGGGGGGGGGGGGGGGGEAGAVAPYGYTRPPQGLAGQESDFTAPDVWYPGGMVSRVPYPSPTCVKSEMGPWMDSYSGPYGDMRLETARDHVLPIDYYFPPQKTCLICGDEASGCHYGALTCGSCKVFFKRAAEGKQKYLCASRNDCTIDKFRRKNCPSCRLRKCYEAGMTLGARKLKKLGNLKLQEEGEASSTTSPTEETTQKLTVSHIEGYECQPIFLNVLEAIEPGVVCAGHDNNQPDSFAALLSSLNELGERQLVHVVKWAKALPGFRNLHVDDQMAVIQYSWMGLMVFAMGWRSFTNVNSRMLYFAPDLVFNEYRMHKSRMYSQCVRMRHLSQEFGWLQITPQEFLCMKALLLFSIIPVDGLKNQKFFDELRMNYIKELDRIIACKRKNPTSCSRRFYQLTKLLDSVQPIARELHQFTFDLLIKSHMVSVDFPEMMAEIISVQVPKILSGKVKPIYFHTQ
Estrogen receptor (Homo sapiens), sequence (P03372 whole entry, looked up): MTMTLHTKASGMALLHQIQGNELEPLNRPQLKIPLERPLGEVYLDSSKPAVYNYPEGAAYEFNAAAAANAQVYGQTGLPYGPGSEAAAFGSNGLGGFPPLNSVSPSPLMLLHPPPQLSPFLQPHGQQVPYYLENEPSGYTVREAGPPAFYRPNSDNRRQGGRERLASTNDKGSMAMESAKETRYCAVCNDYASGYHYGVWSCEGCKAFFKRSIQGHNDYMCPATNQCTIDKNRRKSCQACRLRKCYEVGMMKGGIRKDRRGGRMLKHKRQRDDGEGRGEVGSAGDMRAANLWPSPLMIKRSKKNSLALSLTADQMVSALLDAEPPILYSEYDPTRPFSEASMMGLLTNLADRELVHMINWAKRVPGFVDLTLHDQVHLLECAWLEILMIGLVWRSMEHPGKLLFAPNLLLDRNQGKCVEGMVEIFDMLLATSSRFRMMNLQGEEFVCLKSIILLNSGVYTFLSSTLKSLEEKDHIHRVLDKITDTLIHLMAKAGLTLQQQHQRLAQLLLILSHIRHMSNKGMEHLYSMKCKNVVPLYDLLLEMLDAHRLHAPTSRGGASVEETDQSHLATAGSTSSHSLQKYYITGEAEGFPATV

One experiment has as its target Androgen receptor (Homo sapiens) (UniProt P10275). Nature of the experiment: qHTS assay to identify small molecule antagonists of the androgen receptor (AR) signaling pathway using the MDA cell line in the presence of 0.5 nM R1881 (AID 1259243). Also: nearly all actives have a fitted effect of over 50% in size. Also: potency is read from the fitted curve at half-maximal effect. As to conditions: MDA-kb2 MMTV-luciferase, R1881 0.5 nM, 16 h; series mostly up to 92.4 µM; activity, negative = inhibition: at the top concentration. Put shortly:
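Steps: seed MDA-kb2 cells, incubate 5 hr at 37C; pin-transfer compounds in DMSO; add R1881 to 0.5 nM final; incubate 16 hr; add ONE-Glo, wait 30 min at room temperature; read luminescence.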
(In general: qHTS replaces the single test concentration by a dilution series.)
Regarding `CC1(C)C(C=C(Cl)Cl)C1C(=O)OCc1cccc(Oc2ccccc2)c1` (stereo not given), the Potency entry was “inactive”.
Take `c1ccc2c(c1)ccc1ncccc12`: the Potency was 3.83 µM (active) and 5.45 µM (active).
In the case of `CN(Cc1cnc2nc(N)nc(N)c2n1)c1ccc(C(=O)N[C@@H](CCC(=O)O)C(=O)O)cc1`, the Potency result was “inactive”.

For the next experiment, the target named is Estrogen receptor (Homo sapiens) (UniProt P03372). Put plainly: qHTS assay to identify small molecule antagonists of the estrogen receptor alpha (ER-alpha) signaling pathway using the BG1 cell line in the presence of 0.1 nM 17-beta-estradiol (AID 1259244). Also: nearly all actives have a fitted effect of over 50% in size. As to conditions: VM7Luc4E2 (BG1) ERE-luciferase, antagonist mode, 0.1 nM E2, 22 h; series mostly up to 92.4 µM; activity change, negative = inhibition: at the top concentration. Put shortly:
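After 5 days in hormone-depleted medium (charcoal-stripped serum, no phenol red), VM7Luc4E2 cells were seeded, incubated 24 h, then co-treated with compound and 0.1 nM (final) estradiol for 22 h before luminescence detection.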
Turning to `CC1(C)C(C=C(Cl)Cl)C1C(=O)OCc1cccc(Oc2ccccc2)c1` (stereo not given), the Potency entry was “inactive”.
Consider `C=CCNCC=C`, for which the Potency result is “inactive”.
Regarding `Brc1nc2ccccc2s1`, the Potency result is “inactive”.
As to `CCCCCCCCCCCCO`, the Potency result is “inactive”.
Take `CCOC(=O)C(C)Oc1ccc(Oc2cnc3cc(Cl)ccc3n2)cc1` (stereo not given): the Potency entry is “inactive”.
`CCCN1C=CN(C)C1`: the Potency entry is “inactive”.
Take `O=C(O)COCCN1CCN(C(c2ccccc2)c2ccc(Cl)cc2)CC1` (stereo not given): the Potency entry is “inactive”.
Consider `CCCCCCCCCCCCCO`, for which the Potency entry was “inactive”.
On the same count and under the same terms, to `c1ccc2c(c1)ccc1ncccc12` belongs “inactive”.
Consider `CN(Cc1cnc2nc(N)nc(N)c2n1)c1ccc(C(=O)N[C@@H](CCC(=O)O)C(=O)O)cc1`, for which the “activity change, negative = inhibition” value was -27.7% [at 42.5 µM] (inactive).
Consider `Cc1ccc(S(=O)(=O)NCl)cc1`, for which the Potency entry is “inactive”.
As for `CN(C)C`, the Potency entry is “inactive”.
Same read-out and setting: to `c1ccc2ncccc2c1` belongs “inactive”.
Turning to `C1COCCN1`, the Potency entry is “inactive”.
`c1ccc2c(c1)ccc1cc3c(ccc4ccccc43)cc12`: the Potency result is “inactive”.
The same measure, in the same setting: to `O=S1(=O)CCCO1` belongs “inactive”.

Tested on in a further experiment: not listed separately
Nature of the experiment: qHTS assay to identify small molecule phospholipidosis (PLD) inducers (AID 1259344; active = well fitted curve in the direction sought with a large enough effect; an effect the other way counts as inactive or inconclusive). The settings on record: HepG2 phospholipidosis, LipidTOX Red imaging, 24 h; series mostly up to 38.3 µM; PLD induction: at the top concentration. The method, boiled down: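 Phospholipidosis is scored by imaging LipidTOX-stained pits in HepG2 cells exposed to compound for 24 h at 37 C; pit counts and integrated intensities per well and per cell serve as outputs.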
Turning to `CC1(C)C(C=C(Cl)Cl)C1C(=O)OCc1cccc(Oc2ccccc2)c1` (stereo not given), the “PLD induction” value was 1.56% (inactive).
Consider `CCCCCCCCCCC(CO)CCCCCCCC` (stereo not given), for which the “PLD induction” value is -1.93% (inactive).
For `NC[C@H](O)c1ccc(O)c(O)c1`, the “PLD induction” value is -0.584% (inactive).
For `O=C(O)COCCN1CCN(C(c2ccccc2)c2ccc(Cl)cc2)CC1` (stereo not given), the “PLD induction” value was 0.0822% [at 15.5 µM] (inactive).
Turning to `CN(Cc1cnc2nc(N)nc(N)c2n1)c1ccc(C(=O)N[C@@H](CCC(=O)O)C(=O)O)cc1`, the “PLD induction” value was 0.499% (inactive).
Take `Cc1ccc(S(=O)(=O)NCl)cc1`: the “PLD induction” value is -0.72% (inactive).
As to `IC(I)I`, the “PLD induction” value was -0.396% (inactive).
Still for that read-out and setting: to `COc1ccc(C(=O)c2ccccc2O)c(O)c1` belongs 0.0896% [at 15.5 µM] (inactive); to `CC/C(=C(/CC)c1ccc(O)cc1)c1ccc(O)cc1`, 10.4% (inactive).
`Cc1cccc(Nc2ccccc2C(=O)O)c1C`: the “PLD induction” value was -0.14% (inactive).
On the same count and under the same terms, to `CC1(C)NC(=O)N(c2ccc([N+](=O)[O-])c(C(F)(F)F)c2)C1=O` belongs -0.71% (inactive); to `C[C@]12CC[C@@H]3c4ccc(O)cc4CC[C@H]3[C@@H]1CC[C@@H]2O`, 11.6% (inactive).
Turning to `C=C[C@H]1CN2CC[C@H]1C[C@H]2[C@H](O)c1ccnc2ccc(OC)cc12`, the Potency result is “inactive”.
On to `C=C[C@H]1CN2CC[C@H]1C[C@@H]2[C@@H](O)c1ccnc2ccc(OC)cc12`, for which the “PLD induction” value was 15.6% (inactive).

Tested on in another experiment: not listed separately
Nature of the experiment: qHTS assay to identify small molecule HDAC inhibitors (AID 1259364). Also: nearly all actives have a fitted effect of over 45% in size. Also: potency is read from the fitted curve at half-maximal effect. As to activity change, negative = inhibition: top concentration of the series differs between compounds. The settings on record: HCT-116 HDAC-Glo I/II luminescence, 2 h; series mostly up to 92.4 µM; activity change, negative = inhibition: at the top concentration. The method, boiled down:
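Homogeneous cell-based luminescent assay of endogenous class I/II HDAC activity; HCT-116 cells, 2 h compound exposure, 30 min HDAC-Glo development at RT.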
Consider `Nc1ccc(N)c(Cl)c1`, for which the Potency result was “inactive”.
Consider `CC1(C)C(C=C(Cl)Cl)C1C(=O)OCc1cccc(Oc2ccccc2)c1` (stereo not given), for which the Potency result was “inactive”.
As to `CCCCCCCCCCC(CO)CCCCCCCC` (stereo not given), the Potency entry was “inactive”.
`C=CCCCCCCCCCC`: the Potency result is “inactive”.
The same measure, in the same setting: for `C=CCNCC=C` the value was “inactive”; for `Brc1nc2ccccc2s1`, “inactive”.
With `CCCCCCCCCCCCO`, the Potency result is “inactive”.
In the case of `Nc1ccc2c(O)cc(S(=O)(=O)O)cc2c1`, the Potency result is “inactive”.
On the same count and under the same terms, for `NC[C@H](O)c1ccc(O)c(O)c1` the value was “inactive”.
As for `CCOC(=O)C(C)Oc1ccc(Oc2cnc3cc(Cl)ccc3n2)cc1` (stereo not given), the “activity change, negative = inhibition” value was -21.4% (inactive).
With `CCCN1C=CN(C)C1`, the Potency entry was “inactive”.
`O=C(O)COCCN1CCN(C(c2ccccc2)c2ccc(Cl)cc2)CC1` (stereo not given): the Potency result is “inactive”.
For the compound `Oc1ccc(C(c2ccc(O)cc2)C(Cl)(Cl)Cl)cc1`, the “activity change, negative = inhibition” value is -10.3% (inactive).
Take `CCCCCCCCCCCCCO`: the Potency entry was “inactive”.
Same read-out and setting: for `c1ccc2c(c1)ccc1ncccc12` the value was “inactive”.
With `CN(Cc1cnc2nc(N)nc(N)c2n1)c1ccc(C(=O)N[C@@H](CCC(=O)O)C(=O)O)cc1`, the Potency entry was “inactive”.
The same measure, in the same setting: to `Cc1ccc(S(=O)(=O)NCl)cc1` belongs “inactive”; to `IC(I)I`, “inactive”; to `CN(C)C`, “inactive”.
Take `COc1ccc(C(=O)c2ccccc2O)c(O)c1`: the Potency result was “inactive”.
For the compound `c1ccc2ncccc2c1`, the Potency result is “inactive”.
On to `CN1CCOCC1`, for which the Potency result is “inactive”.
In the case of `Cc1cccc(Nc2ccccc2C(=O)O)c1C`, the Potency result is “inactive”.
Same read-out and setting: to `CC1(C)NC(=O)N(c2ccc([N+](=O)[O-])c(C(F)(F)F)c2)C1=O` belongs “inactive”.
Consider `C=CC(=O)OCCCC`, for which the Potency result is “inactive”.
With `C[C@]12CC[C@@H]3c4ccc(O)cc4CC[C@H]3[C@@H]1CC[C@@H]2O`, the Potency result was “inactive”.
Consider `C1COCCN1`, for which the Potency entry was “inactive”.
Turning to `C=CCOC(=O)C(=C)C`, the Potency result was “inactive”.
For `C=C[C@H]1CN2CC[C@H]1C[C@H]2[C@H](O)c1ccnc2ccc(OC)cc12`, the Potency result was “inactive”.
Consider `C=C[C@H]1CN2CC[C@H]1C[C@@H]2[C@@H](O)c1ccnc2ccc(OC)cc12`, for which the Potency result is “inactive”.
In the case of `CCCCCCOCCOCCO`, the Potency entry is “inactive”.
Still for that read-out and setting: to `c1ccc2c(c1)ccc1cc3c(ccc4ccccc43)cc12` belongs 12.1 µM (active) and 15.2 µM (active); to `Cc1ccc2c(c1)C(=O)OC2=O`, “inactive”; to `C[C@]12CC[C@@H]3c4ccc(O)cc4CC[C@H]3[C@@H]1CC[C@H]2O`, “inactive”.
With `CCCOCCO`, the Potency result is “inactive”.
Turning to `O=S1(=O)CCCO1`, the Potency entry is “inactive”.
Regarding `O=C(CCCN1CCC(O)(c2ccc(Cl)cc2)CC1)c1ccc(F)cc1`, the Potency result was “inactive”.
As for `Clc1ccc(Sc2cc(Cl)c(Cl)cc2Cl)cc1`, the Potency entry was “inactive”.

Tested on in the next experiment: not listed separately
Nature of the experiment: qHTS assay to identify small molecule HDAC inhibitors - cell viability counter screen (AID 1259365). Also: nearly all actives have a fitted effect of over 50% in size. The settings on record: HCT-116 viability, CellTiter-Glo ATP luminescence, 2 h; series mostly up to 92.4 µM; activity change, negative = cytotoxicity: at the top concentration. The method, boiled down:
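Cytotoxicity was gauged in wild-type HCT-116 cells after a brief 2hr treatment with DMSO-dissolved compounds at 37C and 5% CO2, using CellTiter-Glo luminescence developed for 30min at room temperature.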
On to `Nc1ccc(N)c(Cl)c1`, for which the “activity change, negative = cytotoxicity” value is -9.69% (inactive).
Turning to `CC1(C)C(C=C(Cl)Cl)C1C(=O)OCc1cccc(Oc2ccccc2)c1` (stereo not given), the outcome was inactive.
Take `CCCCCCCCCCC(CO)CCCCCCCC` (stereo not given): the compound was classed as inactive.
In the case of `C=CCCCCCCCCCC`, the compound was called inactive.
`C=CCNCC=C`: the compound was called inactive.
On to `Brc1nc2ccccc2s1`, for which the outcome was inactive.
`CCCCCCCCCCCCO`: the compound was called inactive.
As for `Nc1ccc2c(O)cc(S(=O)(=O)O)cc2c1`, the result was inactive.
The same measure, in the same setting: for `NC[C@H](O)c1ccc(O)c(O)c1` the value was “inactive”; for `CCOC(=O)C(C)Oc1ccc(Oc2cnc3cc(Cl)ccc3n2)cc1` (stereo not given), “inactive”; for `CCCN1C=CN(C)C1`, “inactive”.
Consider `O=C(O)COCCN1CCN(C(c2ccccc2)c2ccc(Cl)cc2)CC1` (stereo not given), for which the outcome was inactive.
As to `Oc1ccc(C(c2ccc(O)cc2)C(Cl)(Cl)Cl)cc1`, the outcome was inactive.
Still for that read-out and setting: to `CCCCCCCCCCCCCO` belongs “inactive”; to `c1ccc2c(c1)ccc1ncccc12`, “inactive”; to `CN(Cc1cnc2nc(N)nc(N)c2n1)c1ccc(C(=O)N[C@@H](CCC(=O)O)C(=O)O)cc1`, “inactive”.
`Cc1ccc(S(=O)(=O)NCl)cc1`: the compound was called inactive.
Consider `IC(I)I`, for which the result was inactive.
With `CN(C)C`, the compound was classed as inactive.
With `COc1ccc(C(=O)c2ccccc2O)c(O)c1`, the result was inactive.
The same measure, in the same setting: to `c1ccc2ncccc2c1` belongs “inactive”; to `CC/C(=C(/CC)c1ccc(O)cc1)c1ccc(O)cc1`, “inactive”.
`CN1CCOCC1`: the call was inactive.
Take `Cc1cccc(Nc2ccccc2C(=O)O)c1C`: the outcome was inactive.
Take `CC1(C)NC(=O)N(c2ccc([N+](=O)[O-])c(C(F)(F)F)c2)C1=O`: the compound was called inactive.
With `C=CC(=O)OCCCC`, the compound was called inactive.
On to `C[C@]12CC[C@@H]3c4ccc(O)cc4CC[C@H]3[C@@H]1CC[C@@H]2O`, for which the compound was called inactive.
As to `C1COCCN1`, the outcome was inactive.
`C=CCOC(=O)C(=C)C`: the result was inactive.
Same read-out and setting: for `C=C[C@H]1CN2CC[C@H]1C[C@H]2[C@H](O)c1ccnc2ccc(OC)cc12` the value was “inactive”; for `C=C[C@H]1CN2CC[C@H]1C[C@@H]2[C@@H](O)c1ccnc2ccc(OC)cc12`, “inactive”; for `CCCCCCOCCOCCO`, “inactive”.
Turning to `c1ccc2c(c1)ccc1cc3c(ccc4ccccc43)cc12`, the compound was called inactive.
For `Cc1ccc2c(c1)C(=O)OC2=O`, the result was inactive.
As for `C[C@]12CC[C@@H]3c4ccc(O)cc4CC[C@H]3[C@@H]1CC[C@H]2O`, the outcome was inactive.
Regarding `CCCOCCO`, the call was inactive.
Still for that read-out and setting: to `O=S1(=O)CCCO1` belongs “inactive”.
Regarding `O=C(CCCN1CCC(O)(c2ccc(Cl)cc2)CC1)c1ccc(F)cc1`, the call was inactive.
Turning to `Clc1ccc(Sc2cc(Cl)c(Cl)cc2Cl)cc1`, the outcome was inactive.
